PLK1 PBD inh: inhibitors of human PLK1 polo-box domain binding; Plk1 PBD binding of FITC phosphopeptide, fluorescence polarization; 2.8% of 360,000 active; P53350; Potency, µM, for inactives: max response, negative = inhibition, actives largely listed as inhibitors; note: series mostly up to about 57 µM; nearly all actives have a fitted effect of over 65% in size
TDP1 inh: TDP1 (human) enzyme inhibition; Q9NUW8; recombinant TDP1, AlphaScreen DNA substrate cleavage; Potency, µM (series often up to 130 µM), without a hit: top-dose activity change, negative = inhibition, usual class: inhibitors; 0.28% of 350,000 active; AID 485290; note: nearly all actives have a fitted effect of over 40% in size
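Enzyme-compound mixtures sat 15 min at room temperature, followed by a 5 min reaction with 15 nM final substrate and 10 min with AlphaScreen beads. Recombinant human Tdp1 was used at 1 nM final.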
TDP1 cell CPT: growth inhibition of DT40 Tdp1-/-;hTDP1 cells with camptothecin (screen for TDP1 inhibitors). chicken DT40 Tdp1-/-;hTDP1 cells + 20 nM CPT, ATP luminescence, 48 h. Potency, µM (titrated, usually from 46.2 µM), inactives show at the highest dose activity change, negative = growth inhibition, actives largely listed as inhibitors. 12% of 420,000 active. AID 686979; note: nearly all actives have a fitted effect of over 55% in size
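Cell growth measured by CellTiter-Glo luminescence after a minimum 48 h, 37 C compound exposure with 20 nM CPT in Tdp1-knockout DT40 cells stably expressing hTDP1, seeded 400/well; qHTS titration format.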
GCN5L2 inh: blocks human GCN5L2 histone acetyltransferase. 0.21% of 390,000 active. Potency, µM (highest dose often 58.9 µM), for inactives: at the top dose activity change, negative = inhibition, most hits filed as inhibitors. AID 504327. GCN5L2 HAT assay, ThioGlo1 CoA-SH fluorescence
Target sequence (Q92830 whole entry, looked up): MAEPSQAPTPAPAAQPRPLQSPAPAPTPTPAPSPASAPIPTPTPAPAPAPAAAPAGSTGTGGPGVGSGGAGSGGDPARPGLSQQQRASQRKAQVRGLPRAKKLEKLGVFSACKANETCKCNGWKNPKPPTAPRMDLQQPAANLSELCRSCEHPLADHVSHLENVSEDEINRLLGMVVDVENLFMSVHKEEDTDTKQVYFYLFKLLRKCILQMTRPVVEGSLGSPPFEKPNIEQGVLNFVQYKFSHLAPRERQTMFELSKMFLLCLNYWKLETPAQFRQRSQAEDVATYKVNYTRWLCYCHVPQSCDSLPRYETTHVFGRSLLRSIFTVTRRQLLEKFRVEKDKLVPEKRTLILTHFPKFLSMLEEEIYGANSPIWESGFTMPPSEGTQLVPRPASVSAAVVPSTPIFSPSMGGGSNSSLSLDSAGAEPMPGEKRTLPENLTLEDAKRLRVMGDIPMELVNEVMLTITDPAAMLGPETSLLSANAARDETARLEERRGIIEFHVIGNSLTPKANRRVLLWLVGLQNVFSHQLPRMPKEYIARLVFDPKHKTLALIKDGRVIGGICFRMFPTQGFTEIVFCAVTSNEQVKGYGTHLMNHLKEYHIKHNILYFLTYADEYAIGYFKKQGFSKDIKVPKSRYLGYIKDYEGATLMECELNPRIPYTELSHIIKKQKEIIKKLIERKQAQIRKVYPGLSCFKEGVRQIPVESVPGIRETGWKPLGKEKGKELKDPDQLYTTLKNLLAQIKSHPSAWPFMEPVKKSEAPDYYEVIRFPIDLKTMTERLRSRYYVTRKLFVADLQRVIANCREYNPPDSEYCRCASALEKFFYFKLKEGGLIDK
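GCN5L2 (20 nM) in 50mM HEPES pH 7.5, 0.1mM EDTA, 0.01% Tween-20 preincubated 15 min with compounds at room temperature. Reaction started with H3(1-25) 75uM, acetyl-CoA 70uM, ThioGlo1 50uM; CoA-thiol fluorescence (Ex340/Em540) read at 0 and 20 min.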
DT40 TDP1 no CPT: qHTS for Inhibitors of human tyrosyl-DNA phosphodiesterase 1 (TDP1): qHTS in cells in absence of CPT; DT40 Tdp1-/- hTDP1 cells, no CPT, ATP luminescence, 48 h; Potency, µM (doses to about 46.2 µM), without a hit: top-dose activity change, negative = growth inhibition, usual class: inhibitors; 15% of 420,000 active; AID 686978, 2013; note: nearly all actives have a fitted effect of over 55% in size
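No-CPT arm: Tdp1-/-;hTDP1 DT40 cells (400/well) plus compounds, incubated ≥48 hr at 37 °C. Readout CellTiter-Glo luminescence.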
VDR inh: blocks the human vitamin D receptor; Potency, µM, for the others: max response, negative = inhibition, most hits filed as inhibitors; VDR-SRC2-3 peptide fluorescence polarization, 2 h; P11473; 0.93% of 400,000 active
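FP read-out; VDR + SRC2-3 coactivator peptide; 23 nl compound by pintool; 2 h RT incubation; reagents held at 4 deg C, protected from light.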
An asterisk follows results filed as active; ? = inconclusive; nt = no result shown; [ ] = dose if it differs, or a comment. A selection: hits, their analogues and other compounds. The true share with any hit is near 18%. Calls come from the whole dose curve; as a rule, active = well fitted curve in the direction sought with a large enough effect; inconclusive = small, poorly fitted or top-dose-only effect, or another doubt; inactive = no such curve, though single readings can be large; an effect the other way counts as inactive or inconclusive. % is set by controls: 0 for no effect and ±100 for the full control effect; potency is the fitted concentration of half-maximal effect.

SMILES | PLK1 PBD inh | TDP1 inh | TDP1 cell CPT | GCN5L2 inh | DT40 TDP1 no CPT | VDR inh
O=C(CSc1nnc(-c2ccc(Cl)s2)o1)N1CCCc2ccccc21 | -26% | 4% | ? | -5% | 16µM* | -4%
COc1cccc(N2CCN(C(=O)c3ccc4c(Cl)c5c(nc4c3)CCCC5)CC2)c1 | nt | 8% | 21µM* | -13% | 21µM* | -9%
COc1ccc(N=C2C(=Nc3ccc(OC)cc3)N(c3ccc(OC)cc3)C(=S)N2C(=O)c2ccc(OC)cc2)cc1 | -9% | 5% | ? | -10% | 18µM* | ?
Cc1ccc(S(=O)(=O)N(C)CC(=O)Nc2ccccc2)cc1 | -6% | 1% | -13% | 0% | -21% | -5%
Cc1ccc(F)c(S(=O)(=O)NC(=O)C2(C)CCN2C(=O)c2ccc(C3CCCCC3)cc2)c1 (stereo not given) | -14% | nt | -21% | nt | ? | nt
CS(=O)(=O)c1ccc2nc(NC(=O)c3cc4ccccc4o3)sc2c1 | -14% | -1% | ? | -6% | ? | 5%
COc1cc(-c2noc(C)c2/C=C/c2ccc(N)cc2)cc(OC)c1OC | 1% | nt | 1.2µM* | -2% | 1µM* | 17%
CC(=O)c1ccc(S(=O)(=O)N2CCC(c3nc4ccccc4[nH]3)CC2)cc1 | -14% | 4% | ? | 3% | ? | -2%
COc1ccc(S(=O)(=O)N(C)C)cc1NC(=O)Cc1c[nH]c2ccccc12 | -2% | 6% | -2% | 1% | -27% | 3%
CC1(C(=O)Nc2ccc(Cl)c(Cl)c2)CCN1C(=O)CC(c1ccccc1)c1ccccc1 (stereo not given) | -8% | nt | 18µM* | nt | 23µM* | nt
CCn1c(/C(C#N)=C/c2ccccc2Cl)nc2ccccc21 | nt | 7% | ? | -1% | 26µM* | ?
O=C(C[n+]1ccc(C(=O)c2ccccc2)cc1)Nc1ccccc1OC(F)F | 0% | 0% | ? | -3% | 16µM* | -12%
CCc1ccc(OCC2NCCc3cc(OC)c(OC)cc32)cc1 (stereo not given) | 6% | 2% | ? | -6% | 18µM* | 0%
CC(C)n1c(/N=C/c2ccccc2O)nc2ccccc21 | -18% | 5% | 10% | 0% | -8% | -18%
FC(F)(F)COc1nc(N2CCOCC2)nc(N(c2ccccc2)c2ccccc2)n1 | 1% | 2% | ? | -5% | 21µM* | -4%
O=C(N/N=C/c1cccs1)c1cncc(Br)c1 | -5% | 2% | 5% | -8% | -5% | -10%
CC(Sc1nnc(Cn2c(=O)sc3ccccc32)n1C)c1ccccc1 (stereo not given) | ? | -3% | ? | -1% | -24% | -15%
CCCCn1c(N)c(N(CCC(C)C)C(=O)COC(=O)Cc2ccc(Cl)cc2)c(=O)[nH]c1=O | 4% | nt | ? | nt | -19% | 4%
COc1cc(/C=C2\C(=N)N3N=CSC3=NC2=O)ccc1OS(=O)(=O)c1ccccc1[N+](=O)[O-] | 27µM* | 8% | -20% | ? | ? | ?
CC1Cc2ccccc2N1S(=O)(=O)c1cccc(C(=O)NC2CC2)c1 (stereo not given) | -2% | 1% | 18µM* | 0% | 13µM* | -2%
CC(/C=C/c1ccco1)=N/NC(=O)Cc1cccs1 | -19% | 3% | 7.1µM* | -6% | 4µM* | -30%
CCOC(=O)N1CCC(N2CCN(Cc3ccc(C)o3)C(CCO)C2)CC1 (stereo not given) | 15µM* | 5% | ? | -1% | ? | -27%
COc1ccc(C2=NOC(Cn3nc(C(=O)NCc4cccc(Br)c4)cc3-c3ccccc3)C2)cc1 (stereo not given) | 4% | 1% | ? | -3% | ? | -6%
O=C(Cn1c(-c2cccs2)cc2ccccc21)NCCCN1CCN(c2ccccc2F)CC1 | nt | 2% | 23µM* | -3% | 16µM* | 16%
Oc1ccccc1N=Nc1nc(-c2ccccc2)c(-c2ccccc2)[nH]1 | -6% | 13% | 2.6µM* | 3% | 2.9µM* | -15%
SMILES | PLK1 PBD inh | TDP1 inh | TDP1 cell CPT | GCN5L2 inh | DT40 TDP1 no CPT | VDR inh
CC(C)OC(=O)NCCOC(=O)Nc1ccc(Cl)cc1 | -12% | -2% | 21µM* | -6% | 15µM* | -8%
Cc1ccc([N+](=O)[O-])cc1S(=O)(=O)n1ccnc1C | 4.2µM* | 6% | 21µM* | 0% | 18µM* | ?
COc1ccc(CN(C(=O)c2oc3ccccc3c2C)C2CCS(=O)(=O)C2)cc1 (stereo not given) | 0% | 3% | -1% | -1% | ? | 2%
O=C(Nc1ccc(NC(=O)C2CC2)cc1)c1cccs1 | -4% | 2%[56.1 µM] | -25% | ? | -10% | -3%
COc1ccc(N2CCN(C(CNC(=O)c3ccco3)c3cccnc3)CC2)cc1 (stereo not given) | -2% | 1% | ? | -5% | ? | -4%
Cc1[nH]n(-c2ccccc2)c(=O)c1C=Nc1cccc2cccnc12 | -9% | 5% | 0.65µM* | -9% | 0.92µM* | -11%
O=[N+]([O-])c1ccc(Oc2cccc(C(F)(F)F)c2)nc1 | 27µM* | nt | 13µM* | -2% | ? | ?
CN(C)CCNC(=O)C(=O)Nc1cc2c3c(c1)CCN3C(=O)CC2 | -9% | 0% | 22% | -6% | -1% | ?
COc1ccc2c(c1)-c1nc(-n3ncc(C(=O)NC(C)(C)CO)c3C3CC3)ncc1CC2 | nt | nt | 12%[9.04 µM] | nt | ? | nt
CN(C)c1ccc(N=Nc2ccccc2C(=O)OCC(=O)NC2CCCC2)cc1 | 15% | 11% | 26µM* | -4% | ? | -7%
Clc1cccc(Cc2c(-c3ccco3)nc3c4ccccc4ccn23)c1 | -9% | nt | ? | nt | ? | nt
CCOc1ccc(CCNC(=O)COC(=O)c2sccc2C)cc1OCC | 2% | 5% | ? | ? | 13µM* | -9%
COc1cc(/C=C2\SC(=S)N(CCC(=O)N3CCN(C)CC3)C2=O)cc(OC)c1OC | -6% | 12% | ? | -5% | 15µM* | -2%
